# Only some compounds are listed: those with a hit (about 19% of all), similar ones and a draw of the others.
# TDP1 cell noCPT – qHTS for Inhibitors of human tyrosyl-DNA phosphodiesterase 1 (TDP1): qHTS in cells in absence of CPT. DT40 Tdp1-/- hTDP1 cells, no CPT, ATP luminescence, 48 h. Potency, µM (top dose mostly 46.2 µM), inactives show at the top dose activity change, negative = growth inhibition, most hits filed as inhibitors. actives 15% (n = 420,000); note: potency is the fitted concentration of half-maximal effect; nearly all actives have a fitted effect of over 55% in size
#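 Luminescent ATP content (CellTiter-Glo) served as the growth readout. Knockout chicken DT40 cells expressing human TDP1 were exposed to compounds without camptothecin for a minimum 48 hr at 37 °C.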
# TDP1 block – inhibitors of human tyrosyl-DNA phosphodiesterase TDP1; Q9NUW8; recombinant TDP1, AlphaScreen DNA substrate cleavage; Potency, µM (titrated, usually from 130 µM), without a hit: top-dose activity change, negative = inhibition, usual class: inhibitors; actives 0.28% (n = 350,000); note: potency is the fitted concentration of half-maximal effect; nearly all actives have a fitted effect of over 40% in size
# Target sequence (Q9NUW8 whole entry, looked up): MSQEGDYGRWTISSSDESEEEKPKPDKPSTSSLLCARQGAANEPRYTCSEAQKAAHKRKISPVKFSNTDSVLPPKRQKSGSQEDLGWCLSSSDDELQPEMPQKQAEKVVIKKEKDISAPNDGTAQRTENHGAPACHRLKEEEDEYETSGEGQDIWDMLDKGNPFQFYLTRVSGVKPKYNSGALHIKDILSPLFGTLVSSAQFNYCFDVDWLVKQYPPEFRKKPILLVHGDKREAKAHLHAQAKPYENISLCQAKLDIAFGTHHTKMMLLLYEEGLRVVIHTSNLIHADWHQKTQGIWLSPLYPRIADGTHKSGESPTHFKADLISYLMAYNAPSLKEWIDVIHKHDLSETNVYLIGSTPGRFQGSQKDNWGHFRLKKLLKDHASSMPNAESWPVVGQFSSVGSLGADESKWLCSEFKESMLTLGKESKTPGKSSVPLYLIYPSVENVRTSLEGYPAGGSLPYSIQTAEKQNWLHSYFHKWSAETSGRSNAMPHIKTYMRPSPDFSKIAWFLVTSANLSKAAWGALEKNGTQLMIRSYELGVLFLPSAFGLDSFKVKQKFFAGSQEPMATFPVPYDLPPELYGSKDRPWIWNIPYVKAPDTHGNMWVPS
#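 Here, a 5' biotin and 3' phosphotyrosine-FITC DNA oligonucleotide reports Tdp1 activity: intact substrate bridges AlphaScreen beads, while cleavage leaves a 3' phosphate and drops signal. All incubations at room temperature.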
# ELG1 repair inh – inhibitors of ELG1-dependent DNA repair in HEK293T cells | HEK293T ELG1-luciferase reporter, luminescence, 16 h; DNA damage induced by 5-fluorouridine | Potency, µM (series often up to 46.1 µM), for inactives: at the top dose activity change, negative = inhibition, hits mostly inhibitors | actives 2.3% (n = 330,000) | AID 504467; note: potency is the fitted concentration of half-maximal effect; nearly all actives have a fitted effect of over 55% in size
#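 HEK293T cells expressing luciferase-tagged ELG1 (2,000/well) received 5-Fluorouridine plus compound or DMSO for 16 hr at 37 °C. Luciferase was read by ONE-Glo luminescence after 30 min at room temperature.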
# DT40 TDP1 CPT – DT40-hTDP1 cell growth loss with CPT | actives 12% (n = 420,000) | chicken DT40 Tdp1-/-;hTDP1 cells + 20 nM CPT, ATP luminescence, 48 h | AID 686979 | Potency, µM (doses to about 46.2 µM), inactives show at the highest dose activity change, negative = growth inhibition, hits mostly inhibitors; note: potency is the fitted concentration of half-maximal effect; nearly all actives have a fitted effect of over 55% in size
#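 Cell growth measured by CellTiter-Glo luminescence after a minimum 48 h, 37 C compound exposure with 20 nM CPT in Tdp1-knockout DT40 cells stably expressing hTDP1, seeded 400/well; qHTS titration format.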
# IL-1B inflam inh – inflammasome signaling inhibition, IL-1 beta readout; THP-1 LPS/ATP IL-1B secretion, AlphaLISA, 16 h; stronger effect = lower value; activity change, % at 57.5 µM; actives 4.7% (n = 360,000); in the data active = activity change below about -50%; inconclusive = mostly about -30% to -49%
#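 THP-1 cells pretreated 1 hr with compounds (up to 57.5 uM final), then stimulated with LPS (250 ng/mL final) plus ATP (1.25 mM final); secreted IL-1B measured by AlphaLISA after 16 hr, decreased signal indicating inhibition.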
# Giardia kill – Giardia lamblia killing; activity change, % at 7.66 µM, hits read low; actives 0.15% (n = 340,000); AID 540267; Giardia lamblia trophozoite viability; in the data active = activity change below about -80%; inconclusive = between about -30% and that limit;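 note: parasites exposed to compound for two days anaerobically before the ATP read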
#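 Giardia lamblia trophozoites (100 cells/well) were incubated with compounds for 48 h at 37 deg C under anaerobic conditions. Viability was read as ATP content by one-step luminescence after 15-30 min at room temperature.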
# The depositor's hits bear a star; i = inactive; ? = inconclusive; · = no result given; [ ] = another dose, or the depositor's remark. Unless noted, calls come from the whole dose curve; as a rule, active = well fitted curve in the direction sought with a large enough effect; inconclusive = small, poorly fitted or top-dose-only effect, or another doubt; inactive = no such curve, though single readings can be large; an effect the other way counts as inactive or inconclusive. % is set by controls: 0 for no effect and ±100 for the full control effect.
SMILES,TDP1 cell noCPT,TDP1 block,ELG1 repair inh,DT40 TDP1 CPT,IL-1B inflam inh,Giardia kill
COC(=O)C/C=C/[C@@H](C)[C@@H](Cc1ccccc1Br)OC,·,7.5%,·,·,·,·
CCOC(=O)c1ccc(CNC(=O)c2cc(COc3ccccc3SC)on2)o1,?,0.5%,?,-23.0%,-0.7,22.5
COc1cccc(N2C(=O)N(CC(=O)NCc3cccc(OC)c3OC)c3ccccc3S2(=O)=O)c1,-16.8%,-1.5%,·,-14.3%,·,·
COc1ccc(N2CCN(C(=O)c3ccc4c(c3)[nH]c(=S)n3c5ccccc5nc43)CC2)cc1,·,10.0%,-16.3%,·,·,·
CCn1c(=O)c(C(=O)NCc2ccc(F)cc2)c(O)c2ccccc21,?,-7.2%,9.9%,9.2µM*,102.4,-6.0
CC(C)N(C(=S)Nc1cc(S(=O)(=O)N2CCOCC2)ccc1Cl)c1ccccc1,?,3.0%,?,-20.3%,8.1,3.5
COc1ccc(-c2cc(C(F)(F)F)nc(SCC(=O)Nc3sc4c(c3C#N)CCC4)n2)cc1,5.8µM*,-2.8%,?,?,-7.6,-13.6
COc1ccc(CNC(=O)C2CCN(S(=O)(=O)c3ccc4nc5c(c(C(=O)O)c4c3)CCCC5)CC2)cc1,7.6%,0.0%,·,0.3%,-5.5,·
O=C(CC1NCCNC1=O)Nc1cccc(F)c1 (stereo unspecified),-7.9%,3.2%,·,-1.6%,·,·
CC(=O)N1CCN(S(=O)(=O)c2ccc(F)c(Cl)c2)CC1,-3.8%,-2.7%,1.7%,0.0%,-0.8,4.3
COc1ccc(C(=O)N(c2ccc(C)cc2)S(=O)(=O)c2ccc(C)cc2)cc1,23.1µM*,2.8%,·,18.4µM*,·,·
COC(=O)c1c(-c2cccs2)csc1NC(=O)COc1ccc(C(C)(C)C)cc1,20.6µM*,?,·,14.6µM*,·,·
NC(N)=Nc1nc2ccc([N+](=O)[O-])cc2[nH]1,29.1µM*,11.4%,0.0%,-17.3%,?,-14.3
C#CCOC(=O)Nc1cccn(Cc2c(Cl)cccc2Cl)c1=O,10.3µM*,2.0%,-11.4%,20.6µM*,?,-0.3
CC(=O)N1c2ccc(S(=O)(=O)NCCC(=O)NCCc3cccc(C)c3)cc2CC1C (stereo unspecified),-22.0%,1.2%,?,?,-0.5,-16.1
O=c1c2cc(Cl)ccc2nc(-c2ccc(Cl)c(Cl)c2)n1O,5.17µM*,·,-21.9%,5.17µM*,15.3,-11.2
CC(C)[C@@H](CO)NC(=O)c1ccc2c3n(nc2c1)-c1ccccc1CO3,?,4.7%,?,?,-9.4,?
Cc1ccc(NC(=O)CSc2nc3nccnc3c(=O)n2CCc2c[nH]c3ccccc23)cc1C,11.6µM*,2.6%,·,13µM*,·,·
Cc1cccn2c(=O)c(/C=C3\SC(=S)NC3=O)c(NCCCN3CCOCC3)nc12,23.1µM*,5.1%,1.2%,?,-83.1*,-4.6
COc1cc(C2Nc3ccccc3C(=O)N2Cc2ccccc2)ccc1OCc1ccc(NC(C)=O)cc1 (stereo unspecified),·,0.5%,·,·,·,·
Cc1cccc(NC(=O)c2c(N)sc3c2CCC(C)C3)c1 (stereo unspecified),-54.7%,·,·,?,·,·
O=C(O)c1ccc(NC(=O)c2ccc(Cl)c(S(=O)(=O)N3CCCCCC3)c2)cc1,-18.1%,1.9%,·,-21.2%,·,·
O=C(CSc1nc(-c2ccccc2)[nH]c1-c1ccccc1)Nc1ccc2c(c1)OCCO2,9.2µM*,10.0%,·,10.3µM*,·,·
COC(=O)[C@@]1(Cc2ccccc2)[C@H]2c3cc(C(=O)N4CCCC4)n(Cc4ccc(C(F)(F)F)nc4)c3C[C@H]2CN1C(=O)c1ccccc1,·,14.1%,·,·,·,·
N/C(=N\OC(=O)c1ccccc1Cl)c1ccncc1,-14.4%,-8.3%,23.1µM*,-27.6%,28.7,-6.2
SMILES,TDP1 cell noCPT,TDP1 block,ELG1 repair inh,DT40 TDP1 CPT,IL-1B inflam inh,Giardia kill
CCOc1ccc(S(=O)(=O)Nc2ccccc2C(=O)Nc2ccccc2N2CCOCC2)cc1,?,2.6%,19.0%,?,3.5,17.2
CN(NC(=O)C(C)(C)C)c1nc(-c2ccccc2)nnc1C(F)(F)F,-29.2%,5.7%,11.2%,?,15.0,5.1
OCCC1CN(Cc2ccccc2OC2CCCC2)CCN1Cc1ccsc1 (stereo unspecified),14.6µM*,-2.4%,2.9%,?,-5.9,3.2
CCc1ccccc1N1CC(c2nc3ccccc3n2CCCOc2ccc(Cl)cc2)CC1=O (stereo unspecified),-13.8%,5.1%,·,-10.9%,·,·
Cc1noc(C)c1S(=O)(=O)N1CCC(C(=O)NC2CCN(Cc3ccccc3)CC2)CC1,11.2µM*,0.0%,?,?,-6.8,9.7
O=C(NCCC1CCCCN1S(=O)(=O)c1cccs1)C(=O)Nc1ccccc1F (stereo unspecified),23.1µM*,-2.7%,-13.9%,?,4.0,4.8
COc1ccc2[nH]c(=O)c(CN(Cc3cccs3)S(=O)(=O)c3c(C)ccc4nsnc34)cc2c1,18.4µM*,3.9%,?,4.11µM*,?,0.5
Cc1ccccc1NC(=S)NC(NC(=O)COc1ccccc1)C(Cl)(Cl)Cl (stereo unspecified),?,5.2%,-16.6%,?,0.0,-1.4
Cc1cc(C)nc(SCC(=O)Nc2nc(-c3ccccc3)c(-c3ccccc3)o2)n1,23.1µM*,3.0%,-19.7%,?,-0.7,0.3
CC(C)(C)C(=O)NC(=S)NNC(=O)C(c1ccccc1)c1ccccc1,3.66µM*,2.4%,-11.1%,4.61µM*,153.0,-21.5
N/C(=N/OC(=O)c1ccccc1Cl)c1ncc([N+](=O)[O-])s1,8.2µM*,·,?,3.66µM*,-87.8*,?
CC1CCN(C(=O)CSc2c3c(nc4ccc(Cl)cc24)CCCC3)CC1,16.4µM*,2.3%,·,20.6µM*,·,·
O=C1CC(N2CCN(Cc3ccc(Cl)cc3)CC2)C(=O)N1CCc1ccccc1 (stereo unspecified),18.4µM*,·,-13.2%,14.6µM*,20.5,-1.5
COc1ccc(/C=C(/C(=O)NCc2ccccc2)c2ccccc2)cc1,20.6µM*,-5.5%,?,?,-7.7,-0.3
CCOC(=O)c1c(NC(=O)CN(CC)CC)sc2c1CCN(C(=O)OCC)C2,25.9µM*,8.7%,?,?,?,11.8
CN(CCOc1ccc(Cl)cc1)C(=O)C1CCN(C(=O)c2ccc(Cl)cc2)CC1,?,1.1%,?,?,-60.6*,-10.1
